From PubChem BioAssay
DUSP3 inh: VHR1 phosphatase inhibitors, primary screen, biochemical, absorbance, uHTS. Dual specificity protein phosphatase 3 (Homo sapiens), P51452. recombinant VHR phosphatase, pNPP absorbance. inhibition, % at 13.3 µM. 290,000 compounds, 0.52% hits. AID 1654, 2009; in the data active = inhibition above about 50%
Target sequence (P51452 whole entry, looked up): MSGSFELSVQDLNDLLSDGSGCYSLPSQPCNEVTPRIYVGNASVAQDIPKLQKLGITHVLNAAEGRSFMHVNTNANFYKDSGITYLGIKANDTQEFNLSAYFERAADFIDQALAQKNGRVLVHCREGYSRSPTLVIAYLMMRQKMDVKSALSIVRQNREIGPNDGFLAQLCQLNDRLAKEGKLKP
PriA SSB inh: inhibitors of Klebsiella pneumoniae PriA binding to SSB C-terminal tail, primary screen, biochemical, AlphaScreen | 430,000 compounds, 0.6% hits | AlphaScreen SSBct-PriA binding, biotinylated peptide | PriA–SSB C-terminal tail interaction (Klebsiella pneumoniae) | inhibition, % at 33 µM; in the data active = inhibition mostly above about 37%, no sharp cut-off; inactive = mostly below about 20%;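 also: plate controls were negative control peptide for no effect and reference peptide for full effect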
CCHF vOTU inh: CCHFV vOTU protease inhibitors, primary screen, biochemical, Pep-AMC substrate, fluorescence; Crimean-Congo hemorrhagic fever virus L polyprotein viral ovarian tumor (vOTU) protease …; inhibition, % at 11.5 µM; 370,000 compounds, 0.55% hits; AID 651958, 2012; in the data active = inhibition above about 30%; also: 0% = vehicle wells with enzyme and 100% = no enzyme wells
ugtP null kill: growth inhibition of ugtP-null S. aureus, primary screen, RN4220 ugtP deletion, OD600; 16 h; growth inhibition, % (concentration not given with the values); 330,000 compounds, 0.54% hits; in the data active = growth inhibition above about 68%;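 also: plate controls were untreated wells for no effect and antibiotic for full effect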
Sa RN4220 lethal: growth inhibition of S. aureus RN4220, primary screen, OD600; AID 1259311, 2017; 330,000 compounds, 0.33% hits; 16 h; inhibition, % (test concentration not listed); in the data active = inhibition above about 85%;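 also: plate controls were untreated cells for no effect and reference antibiotic for full effect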
The depositor's hits bear a star; / = no result given; ! = not confirmed by another sample. Most compounds without a hit are left out; they make up all but 1.5% or so of the library.

SMILES	DUSP3 inh	PriA SSB inh	CCHF vOTU inh	ugtP null kill	Sa RN4220 lethal
CC(C)CSc1ncc(-c2ccc(Cl)c(Cl)c2)n1-c1ccc(OC(F)F)cc1	/	-7	/	/	/
O=C(NCc1ccco1)c1csc2nc(-c3ccccc3)cn12	/	8	/	/	/
COc1ccc(C=NNC(N)=S)cc1	/	-8	/	2	4
Cc1ccccc1C(=O)N1CCN(CCNC(=O)C(=O)Nc2ccc(Br)cc2)CC1	23	39*	-11	-1	-1
Cc1cccc(-n2cnc(C(=O)NNC(=S)Nc3ccc(Cl)cc3)c2)n1	12	80*	-3	/	/
C=CC[C@@H](CC(=O)N[C@H](CO)Cc1ccccc1)C(=O)N[C@@H](COC(=O)[C@H](CC=C)CC(=O)OC(C)(C)C)Cc1ccccc1	/	6	20	/	/
O=P1(c2ccccc2)Nc2ccccc2N1c1ccccc1 (centres undefined)	/	57*	7	-14	20
CCN(CC)c1ccc(NC(=O)CN(C)Cc2cccs2)cc1	53*	32	6	1	4
CCc1ccc(C(=O)Nc2nc(-c3ccccn3)cs2)cc1	/	85*	/	/	/
COC(=O)N1CCC(CNC(=O)c2cn(C)nc2OC)CC1	/	-10	/	/	/
O=C(Nc1nc(-c2ccccn2)cs1)c1ccccc1Cl	/	100*	/	/	/
S=C(Nc1ccccc1Cl)Nc1ccc(Cl)cc1Cl	10	-22	-3	0	-10
COC(=O)C1=C(c2ccc(F)cc2OCc2ccccc2)CC2CCC1N2C(=O)NCc1ccc(F)cc1 (centres undefined)	/	/	/	8	-8
CCCCN1C(=N)N([C@@H](C)CN2CCC[C@H]2CN2C(N)=NC[C@@H]2Cc2ccccc2)C[C@H]1[C@H](C)CC	/	8	12	/	/
Cc1cc2ccccn2c1C(=O)c1ccc(NN=Cc2ccc(C(=O)O)cc2)c([N+](=O)[O-])c1	/	/	/	3	4
COc1ccc(CNC(=O)NC2CCCC(O)C2)cc1OC (centres undefined)	/	-1	/	/	/
COC(=O)c1ccc(C(=O)Nc2nc3cc(C)cc(C)c3s2)cc1	/	-16	/	/	/
Cc1ccc(S(=O)(=O)n2ccc3c(OCCOCCSCC(NC(=O)OC(C)(C)C)C(=O)O)cccc32)cc1 (centres undefined)	11	12	38*	12	20
O=C(NCc1ccco1)c1ccc(Cl)c(S(=O)(=O)N2CCc3ccccc32)c1	56*	4	-6	-5	-4
Cc1cc(C)n(-c2nnc(C)c(=O)[nH]2)n1	11	74*	2	-1	5
Cc1cc2ccccc2n1CCNC(=O)COc1ccccc1	-10	49*	4	-12	-12
c1ccc(C2=NNC(c3ccccn3)=NN2)nc1	/	82*!	-3	11	0
COC1=CC(=Cc2c(N)n3c(nc2=O)sc2cc(S(C)(=O)=O)ccc23)C=CC1=O	/	6	/	/	/
Cc1cccc(NC(=O)NCC[C@H](O)c2ccccc2)c1	/	-2	/	/	/
CSc1cccc(Nc2ccc(S(=O)(=O)N3CCOCC3)cc2[N+](=O)[O-])c1	/	38*	2	-1	0
SMILES	DUSP3 inh	PriA SSB inh	CCHF vOTU inh	ugtP null kill	Sa RN4220 lethal
COC(=O)[C@@H]1CNNC(=O)C1	/	-22	/	/	/
CC(=O)N1CCc2ccc(NC(=O)COc3ccc(F)cc3)cc21	/	-2	/	/	/
O=C(NCC(=O)N1CCN(Cc2ccccc2)CC1)c1ccc(Cl)cc1	57*	0	-6	6	2
c1ccc(-c2csc3nnc(SCc4ccc5c(c4)OCCO5)n23)cc1	39	40*!	7	-13	2
CC(C)(C)c1ccc(-c2nc(C#N)c(N3CCCCC3)o2)cc1	/	73*	/	/	/
Cc1ccc(C(=O)NNC(=O)CSc2nnc3c(n2)[nH]c2ccc(F)cc23)cc1	57*	-8	-8	0	7
CC(=O)N1N=C(c2cccs2)CC1c1cccs1 (centres undefined)	14	-14	1	2	6
O=C(c1cc([N+](=O)[O-])ccc1Cl)N1c2ccccc2Sc2ccccc21	-7	62*	-4	8	-1
Cc1cc(C)cc(C(=O)Nc2nnc(N=Cc3ccc(Br)s3)s2)c1	/	71*	/	/	/
